In PubChem BioAssay AID376 (PDSP, 2006):
The whole screen tested about 2,000 compounds, of which about 250 (12%) were called active. Rule as the data show it: active = hERG blockade below about -20% or above about 20%; inactive = in between. The sample as a whole holds a higher share of actives than the screen did.

Molecular target: Voltage-gated inwardly rectifying potassium channel KCNH2 (Homo sapiens) (UniProt Q12809)
Assay: modulators of KCNH2 ion channel function, cellular (AID 376);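 also: 0% = buffer alone and 100% = reference blocker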
Conditions: hERG-expressing cells, channel activity single-concentration screen; concentration not given here

Voltage-gated inwardly rectifying potassium channel KCNH2 (Homo sapiens), sequence (Q12809 whole entry, looked up): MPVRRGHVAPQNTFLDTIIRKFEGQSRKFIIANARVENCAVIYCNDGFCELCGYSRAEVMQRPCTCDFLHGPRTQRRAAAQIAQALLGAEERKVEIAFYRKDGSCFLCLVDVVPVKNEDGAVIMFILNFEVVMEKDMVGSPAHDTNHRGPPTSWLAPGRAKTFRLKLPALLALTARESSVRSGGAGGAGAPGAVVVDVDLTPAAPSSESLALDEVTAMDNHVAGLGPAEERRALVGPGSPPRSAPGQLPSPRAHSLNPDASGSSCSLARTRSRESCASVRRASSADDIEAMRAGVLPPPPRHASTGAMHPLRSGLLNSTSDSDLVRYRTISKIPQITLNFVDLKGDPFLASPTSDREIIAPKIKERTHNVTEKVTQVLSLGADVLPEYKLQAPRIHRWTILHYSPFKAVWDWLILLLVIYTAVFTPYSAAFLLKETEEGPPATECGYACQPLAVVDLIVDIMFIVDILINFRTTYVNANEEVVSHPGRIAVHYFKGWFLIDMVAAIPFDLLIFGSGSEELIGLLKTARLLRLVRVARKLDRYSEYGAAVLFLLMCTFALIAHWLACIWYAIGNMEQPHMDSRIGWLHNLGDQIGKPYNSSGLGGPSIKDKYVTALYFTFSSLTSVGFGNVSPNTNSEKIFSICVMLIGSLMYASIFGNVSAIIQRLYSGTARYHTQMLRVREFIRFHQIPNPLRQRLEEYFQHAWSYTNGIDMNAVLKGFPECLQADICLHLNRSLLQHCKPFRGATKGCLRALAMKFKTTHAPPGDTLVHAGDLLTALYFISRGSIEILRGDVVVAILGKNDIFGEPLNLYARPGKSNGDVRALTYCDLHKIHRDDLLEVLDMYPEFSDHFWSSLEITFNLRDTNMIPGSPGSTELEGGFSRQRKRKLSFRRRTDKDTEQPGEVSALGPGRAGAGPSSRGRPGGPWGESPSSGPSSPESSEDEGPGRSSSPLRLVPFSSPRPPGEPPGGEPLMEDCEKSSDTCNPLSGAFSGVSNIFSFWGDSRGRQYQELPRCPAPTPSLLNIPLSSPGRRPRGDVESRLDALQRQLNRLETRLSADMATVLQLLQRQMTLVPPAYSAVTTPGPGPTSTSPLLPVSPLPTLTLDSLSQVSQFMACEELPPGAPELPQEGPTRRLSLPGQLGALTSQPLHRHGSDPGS

Structure (SMILES) | hERG blockade
NCCc1c[nH]c2ccc(OC(=O)C(=O)O)cc12 | -28.9% (active)
NC(CCl)=NC1CN2CCC1CC2 (stereo unspecified) | -4.96% (inactive)
S=P(C1CCCCC1)(C1CCCCC1)C(c1cccnc1)N1CCCC1 (stereo unspecified) | 1.56% (inactive)
NC(Cc1cc(Br)c(O)c(Br)c1)C(=O)O (stereo unspecified) | 9.07% (inactive)
C[As+](C)(c1ccc(Br)c([N+](=O)[O-])c1)c1ccc(Br)c([N+](=O)[O-])c1.O=[N+]([O-])[O-] | 13.6% (inactive)
CC1=NN(c2ccccc2)C(=O)C1N=Nc1ccc([As](=O)(O)O)c(O)c1 (stereo unspecified) | 32.9% (active)
Cc1ncc([N+](=O)[O-])n1CCN=[N+]=[N-] | -3.49% (inactive)
O=C(O)c1cccc([As]=[As]c2cccc(C(=O)O)c2)c1 (stereo unspecified) | -10.8% (inactive)
CC1CCC2(NC1)OC1CC3C4CC=C5CC(O)CCC5(C)C4CCC3(C)C1C2C (stereo unspecified) | 5.44% (inactive)
N#CCCCC[N+]12CN3CN(CN(C3)C1)C2 | 6.19% (inactive)
CCc1ccc(CCN2CCCCC2)nc1 | -0.853% (inactive)
NCCSC(c1ccccc1)c1ccccc1 | 21.8% (active)
Nc1ccc(S(=O)(=O)c2ccc(NCN3C(=O)NC(=O)C(=O)C3=O)cc2)cc1 | 20% (inactive)
C[N+]1([O-])C2CCC1CC(OC(=O)C(CO)c1ccccc1)C2 (stereo unspecified) | -12.1% (inactive)
CS(=O)(=O)OC1CN2CCC1CC2 (stereo unspecified) | -24.5% (active)
Cc1ccc(OP(=O)(Oc2ccc(C)cc2)N2C=Cc3ccccc3C2C#N)cc1 (stereo unspecified) | 0.907% (inactive)
Oc1ccc(CCNCc2cc3c(cc2Br)OCO3)cc1 | -0.605% (inactive)
CCC1CN2CCc3cc(OC)c(OC)cc3C2CC1CC1NCCc2c1[nH]c1ccc(O)cc21 (stereo unspecified) | 35.8% (active)
O=C(O)CNCP(=O)(O)O | -1.2% (inactive)
NCCc1ccc(S(=O)(=O)O)cc1[N+](=O)[O-] | 2.55% (inactive)
O.O.[NH-]C1(C(=O)O)CCCC1.[NH-]C1(C(=O)O)CCCC1.[Ni+2] | 1.76% (inactive)
c1nc(N2CC2)c2cnn(C3CCCCO3)c2n1 (stereo unspecified) | 4.58% (inactive)
COC(=O)C1c2cc3c(c(O)c2C(O)CC1(C)O)C(=O)c1c(O)cc2c(c1C3=O)OC1OC2(C)C(O)C(N(C)C)C1O (stereo unspecified) | 18.4% (inactive)
COC(=O)c1c(C)ccc2c(O)c3c(cc12)C(=O)c1c2c(cc(O)c1C3=O)C1(C)OC(C)(O2)C(O)C(N(C)C)C1O (stereo unspecified) | 18.8% (inactive)
CCCOC(=O)C1C2CCC(O2)C1C(=O)O (stereo unspecified) | 8.66% (inactive)
O=C(O)CC1OCC=C2CN3CCC45C6=CC(=O)C(=O)C([N+](=O)[O-])=C6NC4C1C2CC35 (stereo unspecified) | 13.9% (inactive)
